Records with an inconclusive call do not appear. Active and inactive are the calls of the source. Unless noted, the call rests on the fitted dose curve.
Experiments:
[1] = Nuclear factor erythroid 2-related factor 2/antioxidant responsive element (Nrf2/ARE) small molecule agonists: qHTS cell viability counter screen in human keratinocytes (AID 1919968; active means well fitted curve in the direction sought with a large enough effect in the repeat runs; an effect the other way counts as inactive or inconclusive; further: nearly all actives have a fitted effect of over 55% in size; further: potency means the concentration at half of the fitted maximal effect)
Procedure, shortened: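 After a 5 h attachment period, ARE-reporter keratinocytes were dosed with compounds in DMSO and then cultured 23 h at 37 C. Cell viability came from CellTiter-Fluor signal read after a further 1 h.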

[2] = Nuclear factor erythroid 2-related factor 2/antioxidant responsive element (Nrf2/ARE) small molecule agonists: luciferase reporter gene qHTS assay in human keratinocytes (AID 1919969); further: nearly all actives have a fitted effect of over 35% in size
[3] = target: Gonadotropin-releasing hormone receptor (Homo sapiens) (UniProt P30968); experiment: Human gonadotropin-releasing hormone receptor (GnRHR) small molecule agonists, calcium flux assay in GnRHR-HEK293 cells (AID 1920063); further: nearly all actives have a fitted effect of over 35% in size
Procedure, shortened: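 We seeded human GnRHR-expressing HEK293 cells for 18 hours, loaded them with calcium dye for an hour at 37 C, added test compounds, and recorded fluorescence intensity kinetically for three minutes.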

[4] = target: KiSS-1 receptor (Homo sapiens) (UniProt Q969F8); experiment: Human kisspeptin (KISS1R) small molecule agonists, calcium flux assay in KISS1R-HEK293 cells (AID 1920064; active means well fitted curve in the direction sought with a large enough effect in the repeat runs; an effect the other way counts as inactive or inconclusive)
Procedure, shortened: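 Kinetic calcium assay, 1 s sampling over 3 min at Ex/Em 480/540, in HEK293 cells engineered with human KISS1R; compounds delivered in DMSO after 1 h dye loading.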

[5] = G protein-coupled receptor (GPCR) small molecule agonists, calcium flux assay: HEK293 wild type cell line counter screen (AID 1920065)
Procedure, shortened: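 Calcium-sensitive dye, loaded 1 h at 37 C into cells cultured 18 h, reports compound-evoked calcium release as fluorescence (Ex/Em 480/540), measured over 3 min. Agonist mode; 15-point titrations, triplicate.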

[6] = p53 small molecule agonists, cell-based qHTS assay with human liver microsomes (AID 1963577);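 further: p53 response element beta-lactamase reporter cells with liver microsomes plus NADPH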
Procedure, shortened: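 16 h, 37 C exposure of p53RE-bla cells to compounds with human liver microsomes and NADPH (0.5 mg/mL final each); detection via LiveBLAzer mixture, 2 h dark at room temperature.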

[7] = p53 small molecule agonists, cell-based qHTS assay with rat liver microsomes (AID 1963578)
Procedure, shortened: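 With rat liver microsomes and NADPH present (0.5 mg/mL final each), p53RE-bla cells are treated with compound for 16 h at 37 C. LiveBLAzer detection mixture is then applied for 2 h at room temperature in the dark.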

[8] = p53 small molecule agonists, cell-based qHTS assay with human liver microsomes: qHTS cell viability counter screen (AID 1963579); further: nearly all actives have a fitted effect of over 45% in size
Procedure, shortened: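 In this multiplexed counter screen, the reporter plates were subsequently treated with CellTiter-Glo so that cell viability, reflected by luminescence, could be recorded for p53RE-bla cells dosed 16 h with compounds under microsomal activation (HLM and NADPH).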

[9] = p53 small molecule agonists, cell-based qHTS assay with rat liver microsomes: qHTS cell viability counter screen (AID 1963580); further: nearly all actives have a fitted effect of over 45% in size
Procedure, shortened: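 Viability is assessed in parallel with the p53 reporter read: HCT-116 p53RE-bla cells receive compounds plus rat microsomes and NADPH (0.5 mg/mL final apiece), incubate 16 h at 37 C, and then CellTiter-Glo luminescence is recorded.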

[10] = p53 small molecule agonists, cell-based qHTS assay: qHTS cell viability counter screen (AID 1963581); further: nearly all actives have a fitted effect of over 45% in size
Procedure, shortened: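 Following 5 h attachment, HCT-116 p53RE-bla cells took up compound for 16 h at 37 C; the reporter was read with B/G FRET substrate (2 h RT), and viability then via CellTiter-Glo ATP luminescence.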

[11] = p53 small molecule agonists, cell-based qHTS assay (AID 1963582; active means well fitted activation curve with a large enough effect in the signal ratio in the repeat runs, not every such curve was filed as active; the % refers to the signal ratio)
Procedure, shortened: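 In this cell-based concentration-response screen, a p53 response element drives beta-lactamase; cells received DMSO-borne compounds after 5 h culture and were incubated a further 16 h before FRET substrate development.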

[12] = cAMP Responsive Elements (CRE) small molecule agonists, cell-based qHTS assay (AID 1963590); further: potency means the concentration at half of the fitted maximal effect
Procedure, shortened: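 A CRE-responsive beta-lactamase reporter in HEK 293T cells was used. Treatment ran 3 h at 37 C; detection used LiveBLAzer B/G FRET substrate for 2 h at room temperature.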

[13] = cAMP Responsive Elements (CRE) small molecule antagonists, cell-based qHTS assay (AID 1963591; active means well fitted inhibition curve with a large enough effect in the signal ratio in the repeat runs, not every such curve was filed as active; the % refers to the signal ratio)
Procedure, shortened: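 HEK293T cells carrying a CRE-driven beta-lactamase reporter receive compound and NKH477 (0.25 uM final) for 3 h. Fluorescence from LiveBLAzer B/G FRET substrate is read after 2 h at room temperature.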

[14] = target: Beta-2 adrenergic receptor (Homo sapiens) (UniProt P07550); experiment: Adrenergic beta2 receptor (ADRB2) small molecule antagonists, cell-based qHTS assay (AID 1963592); further: series mostly up to about 92 µM; nearly all actives have a fitted effect of over 50% in size
Procedure, shortened: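 Cells (CHO, stable ADRB2 overexpression) incubated 18-20hr at 37C; compounds added from DMSO; agonist mix (1nM isoproterenol, 100uM IBMX, 25uM Ro-20-1724) added; 0.5hr RT; d2-cAMP and anti-cAMP-cryptate added; 1hr RT; 665/615 nm read.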

[15] = target: D(2) dopamine receptor (Homo sapiens) (UniProt P14416); experiment: Dopamine D2 receptor (DRD2) small molecule agonists, cell-based qHTS assay (AID 1963594); further: nearly all actives have a fitted effect of over 35% in size
Procedure, shortened: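 HEK293 cells stably expressing human DRD2, pre-treated with PDE inhibitor Ro20-1724 (0.1 mM final) and compound 10 min at room temperature, then stimulated with NKH477 (200nM […]) for 30 min. cAMP read by HTRF (665/620 nm).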

[16] = target: D(2) dopamine receptor (Homo sapiens) (UniProt P14416); experiment: Dopamine D2 receptor (DRD2) small molecule antagonists, cell-based qHTS assay (AID 1963595; active means well fitted inhibition curve with a large enough effect in the signal ratio in the repeat runs, with a control signal flat; the % refers to the signal ratio; further: potency means the concentration at half of the fitted maximal effect)
Procedure, shortened: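 HTRF cAMP read-out at 665 and 620 nm emission (340 nm excitation). Antagonist mode: compounds were tested against 12 nM quinpirole in DRD2-HEK293 cells, with 200 nM NKH477 raising cAMP and 0.1 mM Ro20-1724 blocking its breakdown.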

[17] = target: 5-hydroxytryptamine receptor 2A (Homo sapiens) (UniProt P28223); experiment: 5-hydroxytryptamine receptor 2A (HTR2A) small molecule antagonists, cell-based qHTS assay (AID 1963586); further: nearly all actives have a fitted effect of over 45% in size
Procedure, shortened: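 Antagonist-mode intracellular calcium assay: DOI (4 nM) added after 5 min compound pre-incubation at room temperature to dye-loaded HTR2A-CHO cells. Fluorescence followed for 3 min, sampled every second.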

[18] = target: 5-hydroxytryptamine receptor 2A (Homo sapiens) (UniProt P28223); experiment: 5-hydroxytryptamine receptor 2A (HTR2A) small molecule agonists, cell-based qHTS assay (AID 1963587); further: nearly all actives have a fitted effect of over 30% in size
Procedure, shortened: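 CHO cells stably expressing human HTR2A, plated 18 h, loaded with calcium dye 1 h at 37 C. Agonist mode: compounds added and intracellular calcium fluorescence recorded kinetically for 2 min at 1 sec intervals.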

[19] = target: Muscarinic acetylcholine receptor M1 (Homo sapiens) (UniProt P11229); experiment: Cholinergic receptor muscarinic 1 (CHRM1) small molecule antagonists, cell-based qHTS assay (AID 1963588); further: nearly all actives have a fitted effect of over 40% in size
Procedure, shortened: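 CHRM1-CHO calcium-flux assay, antagonist mode. Cells were seeded 18 h, dye-loaded 1 h at 37 C and given compound for 5 min at RT, then acetylcholine was added at 50nM. FDSS fluorescence was read 3 min; 15 concentrations, three runs.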

[20] = target: Muscarinic acetylcholine receptor M1 (Homo sapiens) (UniProt P11229); experiment: Cholinergic receptor muscarinic 1 (CHRM1) small molecule agonists, cell-based qHTS assay (AID 1963589); further: nearly all actives have a fitted effect of over 35% in size
Procedure, shortened: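 Measures agonist-induced intracellular calcium rise. Stable human CHRM1 CHO line, 1 h dye load at 37 C, compounds from DMSO, kinetic fluorescence read.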
On the % scale 0 is the no-effect control and ±100 the full control effect.

Beta-2 adrenergic receptor (Homo sapiens), sequence (P07550 whole entry, looked up): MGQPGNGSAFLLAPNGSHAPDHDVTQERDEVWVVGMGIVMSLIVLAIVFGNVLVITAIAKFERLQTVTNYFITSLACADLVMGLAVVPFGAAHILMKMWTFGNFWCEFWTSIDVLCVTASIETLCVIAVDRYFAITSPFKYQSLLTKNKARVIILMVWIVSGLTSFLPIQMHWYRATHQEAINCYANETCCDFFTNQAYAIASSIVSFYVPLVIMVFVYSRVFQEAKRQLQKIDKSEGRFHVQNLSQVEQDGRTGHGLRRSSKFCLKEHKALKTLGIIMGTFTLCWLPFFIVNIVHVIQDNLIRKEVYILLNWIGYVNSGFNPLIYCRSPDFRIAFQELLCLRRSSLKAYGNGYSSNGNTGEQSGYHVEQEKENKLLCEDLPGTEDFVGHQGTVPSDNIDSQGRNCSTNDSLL
Gonadotropin-releasing hormone receptor (Homo sapiens), sequence (P30968 whole entry, looked up): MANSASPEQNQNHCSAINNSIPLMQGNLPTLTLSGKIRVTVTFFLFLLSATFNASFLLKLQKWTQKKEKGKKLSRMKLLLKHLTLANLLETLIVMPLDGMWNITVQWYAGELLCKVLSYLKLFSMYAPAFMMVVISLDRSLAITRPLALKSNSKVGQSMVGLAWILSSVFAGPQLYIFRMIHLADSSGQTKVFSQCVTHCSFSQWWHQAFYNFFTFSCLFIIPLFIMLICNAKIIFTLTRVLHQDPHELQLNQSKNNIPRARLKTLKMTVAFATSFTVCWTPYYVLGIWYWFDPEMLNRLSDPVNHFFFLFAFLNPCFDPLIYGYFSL
Muscarinic acetylcholine receptor M1 (Homo sapiens), sequence (P11229 whole entry, looked up): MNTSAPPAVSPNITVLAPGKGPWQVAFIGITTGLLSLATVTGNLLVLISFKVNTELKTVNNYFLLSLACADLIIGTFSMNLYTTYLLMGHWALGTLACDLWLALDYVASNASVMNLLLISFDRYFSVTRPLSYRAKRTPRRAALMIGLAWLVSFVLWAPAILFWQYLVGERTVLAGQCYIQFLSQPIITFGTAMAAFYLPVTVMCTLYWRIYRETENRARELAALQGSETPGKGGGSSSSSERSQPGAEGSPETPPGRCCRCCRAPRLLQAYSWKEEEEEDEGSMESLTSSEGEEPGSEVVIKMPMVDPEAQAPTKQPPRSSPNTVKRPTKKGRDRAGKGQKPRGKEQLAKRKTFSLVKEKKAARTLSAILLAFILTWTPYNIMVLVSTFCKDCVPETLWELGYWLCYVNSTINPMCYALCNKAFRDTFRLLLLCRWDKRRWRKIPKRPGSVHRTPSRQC
D(2) dopamine receptor (Homo sapiens), sequence (P14416 whole entry, looked up): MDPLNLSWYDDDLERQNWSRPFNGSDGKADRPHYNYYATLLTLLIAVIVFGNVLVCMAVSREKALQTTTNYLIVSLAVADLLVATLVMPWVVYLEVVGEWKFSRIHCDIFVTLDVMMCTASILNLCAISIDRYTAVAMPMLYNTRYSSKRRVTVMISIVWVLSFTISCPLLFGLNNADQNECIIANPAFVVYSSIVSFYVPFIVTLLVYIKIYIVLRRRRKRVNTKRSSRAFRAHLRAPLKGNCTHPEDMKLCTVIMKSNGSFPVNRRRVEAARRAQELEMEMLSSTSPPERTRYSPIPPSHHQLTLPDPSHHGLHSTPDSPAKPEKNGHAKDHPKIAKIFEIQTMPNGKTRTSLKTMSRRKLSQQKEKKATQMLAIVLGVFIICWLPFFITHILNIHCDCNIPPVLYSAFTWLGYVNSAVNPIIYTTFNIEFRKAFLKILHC
KiSS-1 receptor (Homo sapiens), sequence (Q969F8 whole entry, looked up): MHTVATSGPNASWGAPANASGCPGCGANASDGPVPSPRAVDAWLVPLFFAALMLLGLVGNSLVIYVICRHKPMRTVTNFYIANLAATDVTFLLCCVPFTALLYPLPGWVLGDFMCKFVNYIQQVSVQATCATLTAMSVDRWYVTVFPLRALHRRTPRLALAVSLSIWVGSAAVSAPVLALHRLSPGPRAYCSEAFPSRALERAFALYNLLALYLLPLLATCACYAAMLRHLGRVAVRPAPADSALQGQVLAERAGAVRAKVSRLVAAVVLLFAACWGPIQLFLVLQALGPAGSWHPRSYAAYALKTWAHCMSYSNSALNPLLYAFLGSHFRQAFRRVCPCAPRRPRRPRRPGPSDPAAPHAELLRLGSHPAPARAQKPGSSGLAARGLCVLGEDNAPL
5-hydroxytryptamine receptor 2A (Homo sapiens), sequence (P28223 whole entry, looked up): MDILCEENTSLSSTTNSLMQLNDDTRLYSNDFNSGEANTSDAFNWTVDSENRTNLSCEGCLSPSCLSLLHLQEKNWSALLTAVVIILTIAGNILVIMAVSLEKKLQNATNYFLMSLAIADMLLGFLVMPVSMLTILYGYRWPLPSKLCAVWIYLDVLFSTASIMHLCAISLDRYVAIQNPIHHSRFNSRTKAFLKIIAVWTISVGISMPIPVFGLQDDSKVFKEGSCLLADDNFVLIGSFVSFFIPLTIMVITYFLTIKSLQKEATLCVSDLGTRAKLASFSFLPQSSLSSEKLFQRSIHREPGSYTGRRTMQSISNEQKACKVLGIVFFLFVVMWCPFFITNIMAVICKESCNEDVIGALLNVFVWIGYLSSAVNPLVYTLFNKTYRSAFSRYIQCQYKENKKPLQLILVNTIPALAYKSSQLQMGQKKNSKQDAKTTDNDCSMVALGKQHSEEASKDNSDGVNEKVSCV

C[n+]1ccccc1/C=N/O
inactive: Potency [1] | Potency [2] | Potency [3] | outcome [4] | outcome [5] | Potency [6] | Potency [7] | Potency [8] | Potency [9] | Potency [10] | Potency [11] | Potency [12] | Potency [13] | Potency [14] | Potency [15] | Potency [16]

CCOC(=O)[C@H](CCc1ccccc1)N[C@@H](C)C(=O)N1[C@H](C(=O)O)C[C@@H]2CCC[C@@H]21
inactive: Potency [1] | Potency [2] | Potency [3] | outcome [4] | outcome [5] | Potency [6] | Potency [7] | Potency [8] | Potency [9] | Potency [10] | Potency [11] | Potency [12] | Potency [13] | Potency [15] | Potency [16]

CN1CCN(c2c(F)cc3c(=O)c(C(=O)O)cn(CCF)c3c2F)CC1
inactive: Potency [1] | Potency [2] | Potency [3] | outcome [4] | outcome [5] | Potency [6] | Potency [7] | Potency [8] | Potency [9] | Potency [10] | Potency [11] | Potency [12] | Potency [16]

NC1CCN(c2nc3c(cc2F)c(=O)c(C(=O)O)cn3-c2ccc(F)cc2F)C1 (stereo unspecified)
inactive: Potency [1] | Potency [2] | Potency [3] | outcome [4] | outcome [5] | Potency [6] | Potency [7] | Potency [8] | Potency [9] | Potency [10] | Potency [11] | Potency [15]

CC(=O)Nc1cc(S(=O)(=O)O)cc2cc(S(=O)(=O)O)c(N=Nc3ccccc3)c(O)c12
inactive: Potency [2] | Potency [3] | outcome [4] | outcome [5] | Potency [6] | Potency [7] | Potency [8] | Potency [9] | Potency [10] | Potency [17] | Potency [18] | Potency [19] | Potency [20] | Potency [12] | Potency [13] | Potency [15]
active: Potency [1] 27.3 µM

CCCS(=O)c1ccc2nc(NC(=O)OC)[nH]c2c1 (stereo unspecified)
inactive: Potency [1] | Potency [2] | Potency [3] | outcome [4] | outcome [5] | Potency [6] | Potency [7] | Potency [8] | Potency [9] | Potency [10] | Potency [17] | Potency [18] | Potency [19] | Potency [20] | Potency [12] | Potency [14] | Potency [16]

CC(=O)OC(C)c1ccccc1 (stereo unspecified)
inactive: Potency [1] | Potency [2] | Potency [3] | outcome [4] | outcome [5] | Potency [6] | Potency [7] | Potency [8] | Potency [9] | Potency [10] | Potency [17] | Potency [18] | Potency [19] | Potency [20] | Potency [12] | Potency [14] | Potency [15] | Potency [16]

O=C(O)C[C@H](O)C[C@H](O)/C=C/c1c(C2CC2)nc2ccccc2c1-c1ccc(F)cc1
inactive: activity change, negative = cytotoxicity [1] -15.1% [at 19 µM] | activity, positive = activation [2] -21.1% [at 19 µM] | activity change [3] -1.52% [at 11.8 µM, active compounds read high] | activation [4] -0.214% [at 15.8 µM] | activation [5] -0.173% [at 11.8 µM] | activation [6] -13.7% [at 13.5 µM] | activation [7] -4.07% [at 13.6 µM] | activity change, negative = cytotoxicity [8] -1.08% [at 13.5 µM] | activity change, negative = cytotoxicity [9] 1.65% [at 13.5 µM] | activity change, negative = cytotoxicity [10] 0.0104% [at 13.5 µM] | activity, negative = inhibition [17] -9.13% [at 12.7 µM] | activation [18] -5.4% [at 15.9 µM] | activity, negative = inhibition [19] 7.39% [at 12.6 µM] | activation [20] -0.297% [at 15.8 µM] | activation [12] 0.303% [at 19 µM] | activity change, negative = inhibition [14] -0.968% [at 19 µM] | activation [15] -0.0463% [at 19 µM] | activity change, negative = inhibition [16] 4% [at 18.9 µM]

COc1ccc(OC)c(NC(=O)CC(C)=O)c1
inactive: Potency [1] | Potency [2] | Potency [3] | outcome [4] | outcome [5] | Potency [6] | Potency [7] | Potency [8] | Potency [9] | Potency [10] | Potency [17] | Potency [18] | Potency [19] | Potency [20] | Potency [12] | Potency [14] | Potency [15] | Potency [16]

ClC(Cl)(Br)Br
inactive: Potency [1] | Potency [2] | Potency [3] | outcome [4] | outcome [5] | Potency [6] | Potency [7] | Potency [8] | Potency [9] | Potency [10] | Potency [17] | Potency [18] | Potency [19] | Potency [20] | Potency [12] | Potency [13] | Potency [14] | Potency [15]

CCC(C=O)CC
inactive: Potency [1] | Potency [2] | Potency [3] | outcome [4] | outcome [5] | Potency [6] | Potency [7] | Potency [8] | Potency [9] | Potency [10] | Potency [17] | Potency [18] | Potency [19] | Potency [20] | Potency [12] | Potency [13] | Potency [14] | Potency [15] | Potency [16]

CNC(=O)c1cnn(-c2nc(N)c3ncn([C@@H]4O[C@H](CO)[C@@H](O)[C@H]4O)c3n2)c1
active: Potency [12] 11.9 µM | Potency [16] 1.88 µM
inactive: Potency [1] | Potency [2] | Potency [3] | outcome [4] | outcome [5] | Potency [6] | Potency [7] | Potency [8] | Potency [9] | Potency [10] | Potency [17] | Potency [18] | Potency [19] | Potency [20] | Potency [14]

C/C=C(\C)C#N
inactive: Potency [1] | Potency [2] | Potency [3] | outcome [4] | outcome [5] | Potency [6] | Potency [7] | Potency [8] | Potency [9] | Potency [10] | Potency [17] | Potency [18] | Potency [19] | Potency [20] | Potency [12] | Potency [13] | Potency [14] | Potency [16]

From PubChem BioAssay (Tox21)
